Data published in PubChem BioAssay AID624141 (Broad Institute, 2012).
Among all 17,000 compounds or so, about 260 (1.5%) were called active.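 The calls were made as follows: active = spot fluorescence over background with P-value below 7% in all four replicate spots, showing protein binding; inactive = the rest.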 What follows is part of a selection rich in actives, with near analogues and random picks from the rest.

Target: Myc proto-oncogene protein (Homo sapiens) (UniProt P01106)
Experiment: binders of human c-Myc, primary screen, biochemical, small molecule microarray, anti-His fluorescence (AID 624141)
Settings: His-c-Myc binding

Myc proto-oncogene protein (Homo sapiens), sequence (P01106 whole entry, looked up): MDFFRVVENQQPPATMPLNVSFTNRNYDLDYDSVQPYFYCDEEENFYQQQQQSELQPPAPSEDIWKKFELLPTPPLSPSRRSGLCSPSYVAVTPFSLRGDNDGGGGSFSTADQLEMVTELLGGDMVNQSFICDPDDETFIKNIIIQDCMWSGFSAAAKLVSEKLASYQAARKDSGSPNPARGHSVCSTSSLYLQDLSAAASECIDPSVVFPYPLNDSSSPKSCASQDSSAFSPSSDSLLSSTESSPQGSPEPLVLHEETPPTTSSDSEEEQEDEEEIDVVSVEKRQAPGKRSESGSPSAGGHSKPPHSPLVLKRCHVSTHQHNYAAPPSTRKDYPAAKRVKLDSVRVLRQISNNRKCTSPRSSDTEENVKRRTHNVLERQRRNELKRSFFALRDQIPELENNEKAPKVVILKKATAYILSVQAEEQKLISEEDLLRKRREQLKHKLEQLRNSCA

Structure (SMILES)	outcome
COc1ccc2[nH]cc(CCNCc3ccc(Br)cc3)c2c1	inactive
c1cncc(CNCCc2c[nH]c3ccccc23)c1	active
c1ccc(CCCCN2CCC(c3ccccc3)CC2)cc1	inactive
C[C@H](CO)N1C[C@H](C)[C@H](CN(C)C(=O)Oc2ccc3ccccc3c2)OCc2cnnn2CCCC1=O	inactive
CN[C@@H]1C[C@H]2O[C@@](C)([C@@H]1OC)n1c3ccccc3c3c4c(c5c6ccccc6n2c5c31)C(=O)NC4	inactive
